# Assay results taken from PubChem BioAssay.
# Active and inactive are the calls of the source. No stated cut-off is given here; in the data, active means fold change permeability below about 0.7 or above about 1.3; inactive means in between.
# Test: modulators of brain endothelial barrier permeability, primary screen, cell-based, FITC-avidin fluorescence, HTS (AID 1963498); further: test concentration not given here
# Conditions: actives lie on both sides
row,Structure (SMILES),fold change permeability
1,CC1OC1P(=O)(O)O (stereo unspecified),1.1 (inactive)
2,C[C@@H]1[C@@H]2Cc3ccc(O)cc3[C@@]1(C)CCN2CC1CC1,1.3 (active)
3,CC(N)[C@H](O)c1ccc(O)c(O)c1 (stereo partly specified),1 (inactive)
4,NC(CP(=O)(O)O)C(=O)O (stereo unspecified),1 (inactive)
5,Cc1ccc(S(=O)(=O)N[C@@H](CCCCN)C(=O)CCl)cc1,1.4 (active)
6,Clc1ccc(CO/N=C(\Cn2ccnc2)c2ccc(Cl)cc2Cl)c(Cl)c1,1.6 (active)
7,C[N+]1(C)CCOC(O)(c2ccc(-c3ccc(C4(O)C[N+](C)(C)CCO4)cc3)cc2)C1 (stereo unspecified),1.1 (inactive)
8,CS(=N)(=O)CC[C@H](N)C(=O)O (stereo partly specified),0.8 (inactive)
9,NC(=NCCC[C@H](N)C(=O)O)N[N+](=O)[O-],1 (inactive)
10,S=C(NC1CCCCC1)N1CCC(c2cnc[nH]2)CC1,1.6 (active)
11,Cc1nccc2c1[nH]c1ccccc12,1.2 (inactive)
12,c1ccc2c(c1)[I+]c1ccccc1-2,1.7 (active)
13,O=C(N[C@H]1CN2CCC1CC2)c1ccc(Cl)cc1,1.3 (active)
14,CC(N)C(=O)OC(C)(C)Cc1ccc(Cl)cc1 (stereo unspecified),1.1 (inactive)
15,Clc1cnc(Oc2ccc(Oc3ncc(Cl)cc3Cl)cc2)c(Cl)c1,1.4 (active)
16,Cc1ccc2c(c1)C1(CCN(CCc3nc(-c4ccccc4)oc3C)CC1)OC(=O)N2,1 (inactive)
17,CC1OC(C[N+](C)(C)C)CC1O (stereo unspecified),0.9 (inactive)
18,C[N+]1(C)CCC(OC(=O)C(c2ccccc2)c2ccccc2)CC1,1.6 (active)

row,Structure (SMILES),fold change permeability
1,CCCN1CCC[C@@H]2Cc3[nH]ncc3C[C@H]21,0.9 (inactive)
2,Nc1ccc(CCN2CCN(c3cccc(C(F)(F)F)c3)CC2)cc1,1.8 (active)
3,CNCCc1c[nH]c2ccc(O)cc12,0.8 (inactive)
4,NCCc1ccc(S(=O)(=O)F)cc1,1 (inactive)
5,O=c1[nH]oc2c1CCNC2,1.4 (active)
6,CC(N)Cc1c[nH]c2ccc(O)cc12 (stereo unspecified),0.8 (inactive)
7,O=C(N[C@H]1CN2CCC1CC2)c1c[nH]c2ccsc2c1=O,0.9 (inactive)
8,CCCN(CCC)C1CCc2cccc(O)c2C1 (stereo unspecified),1 (inactive)
9,Oc1ccc2c3c1O[C@H]1c4[nH]c5ccccc5c4C[C@@]4(O)[C@@H](C2)N(CC2CC2)CC[C@]314,1 (inactive)
10,CC(=O)OCC1=C(C(=O)[O-])N2C(=O)[C@@H](NC(=O)CCC[C@@H](N)C(=O)[O-])[C@H]2SC1.[Zn+2],1 (inactive)
11,CNCC(O)c1ccc(O)cc1 (stereo unspecified),0.7 (active)
12,O=P(O)(O)C(O)(Cc1cnc2ccccn12)P(=O)(O)O,0.8 (inactive)
13,O=C(CCCN1CCC2(CC1)C(=O)NCN2c1ccccc1)c1ccc(F)cc1,1 (inactive)
14,CC(=O)NBr,1 (inactive)
15,NNC(=O)c1ccc(O)cc1,0.8 (inactive)
16,CC(Cc1ccc(OCC(=O)O)cc1)NCC(O)c1cccc(Cl)c1 (stereo unspecified),1 (inactive)
17,N[C@@H](Cn1oc(=O)[nH]c1=O)C(=O)O,1.1 (inactive)
18,c1ccc(C[N+]23CN4CN(CN(C4)C2)C3)cc1,0.7 (active)
